The values below come from PubChem BioAssay (NCATS).

SMILES strings stand for the structures. Inconclusive results are not listed. A call without a number means that no potency is given here. The source made the active and inactive calls. The call rests on the fitted dose curve.

A short description of this assay: Primary qHTS for Huh7 cytotoxicity: counterscreen for inhibitors of MERS-S pseudotyped particle cell entry (AID 1479147). Particulars: cell viability read-out; series mostly up to 57.1 µM. For orientation: qHTS replaces the single test concentration by a dilution series.
For `CC(=O)N(CC(C)C(=O)O)c1c(I)cc(I)c(N)c1I` (stereo unspecified), the Potency result was “inactive”.

Consider `O=C(c1ccc(F)c(F)c1Nc1ccc(I)cc1F)N1CC(O)([C@@H]2CCCCN2)C1`, for which the Potency result was “inactive”.

As for `O=C(Nc1ccc(O)cc1)c1ccccc1O`, the Potency result was “inactive”.

Turning to `COC(=O)[C@H]1[C@H]2C[C@@H]3c4[nH]c5cc(OC)ccc5c4CCN3C[C@H]2C[C@@H](OC(=O)/C=C/c2cc(OC)c(OC)c(OC)c2)[C@@H]1OC`, the Potency entry is “inactive”.

With `Cc1c(C)c2c(c(C)c1OC(=O)CCC(=O)O)CC[C@@](C)(CCC[C@H](C)CCC[C@H](C)CCCC(C)C)O2`, the Potency result was “inactive”.

With `C#C[C@]1(OC(C)=O)CC[C@H]2[C@@H]3CCC4=CC(=O)CC[C@@H]4[C@H]3CC[C@@]21C`, the Potency entry was “inactive”.

In the case of `CCCCN(CCCC)C(=S)[S-].CCCCN(CCCC)C(=S)[S-].[Zn+2]`, the Potency result is “inactive”.

For the compound `CC(OC(=O)NCC1(CC(=O)O)CCCCC1)OC(=O)C(C)C` (stereo unspecified), the Potency result was “inactive”.

Regarding `CC1CCCC(C)N1C(=S)Nc1cccc(C(F)(F)F)c1` (stereo unspecified), the Potency result is “inactive”.

On to `CCN(CC)CCOc1ccc2nc(N(C)C)sc2c1`, for which the Potency result is “inactive”.

On to `CCN(CC)C(=O)[C@]1(c2ccccc2)C[C@H]1CN`, for which the Potency result is “inactive”.

For the compound `Cc1c(N)nc(C(CC(N)=O)NCC(N)C(N)=O)nc1C(=O)NC(C(=O)NC(C)C(O)C(C)C(=O)NC(C(=O)NCCc1nc(-c2nc(C(=O)NCCCN[C@@H](C)c3ccccc3)cs2)cs1)C(C)O)C(O[C@@H]1O[C@@H](CO)[C@@H](O)[C@H](O)[C@@H]1O[C@H]1O[C@H](CO)[C@@H](O)[C@H](OC(N)=O)[C@@H]1O)c1cnc[nH]1` (stereo partly specified), the Potency entry is “inactive”.

Regarding `N[C@H](Cc1cnc[nH]1)C(=O)O`, the Potency entry was “inactive”.

Regarding `CCCCCCCCCCCCCCCCCC(=O)NCCCC[C@H](NC(=O)CC[C@@H](NC(=O)[C@H](C)NC(=O)[C@@H](C)O[C@H]1[C@H](O)[C@@H](CO)OC(O)[C@@H]1NC(C)=O)C(N)=O)C(=O)O` (stereo partly specified), the Potency result was “inactive”.

Take `CN1N=C2CCN(C(=O)[C@H](COCc3ccccc3)NC(=O)C(C)(C)N)C[C@]2(Cc2ccccc2)C1=O`: the Potency entry is “inactive”.

For the compound `CCC(c1ccccc1)c1c(O)c2ccccc2oc1=O` (stereo unspecified), the Potency entry is “inactive”.

In the case of `CCCCC(=O)N(Cc1ccc(-c2ccccc2-c2nn[nH]n2)cc1)[C@H](C(=O)O)C(C)C`, the Potency entry was “inactive”.

Turning to `CC1CCCCN1CCCOC(=O)c1ccccc1` (stereo unspecified), the Potency result is “inactive”.

On to `N=C(N)c1ccc(/C=C/c2ccc(C(=N)N)cc2O)cc1`, for which the Potency entry was “inactive”.

In the case of `C[C@H]1[C@H](OC(=O)CCC(=O)O)O[C@@H]2O[C@@]3(C)CC[C@H]4[C@H](C)CC[C@@H]1[C@@]24OO3`, the Potency result was “inactive”.

In the case of `CCCCCCCCCCCCCCCC(=O)OCC(O)C1OC(=O)C(O)=C1O` (stereo unspecified), the Potency result is “inactive”.

As for `C=C1c2c(Cl)ccc(O)c2C(O)=C2C(=O)[C@@]3(O)C(O)=C(C(N)=O)C(=O)[C@@H](N(C)C)[C@@H]3[C@@H](O)[C@H]12`, the Potency entry was “inactive”.

Turning to `CN(C)CCC(O)(c1ccccc1)c1ccccc1Cl` (stereo unspecified), the Potency result was “inactive”.

With `CC(C)N(CCCCOCC(=O)NS(C)(=O)=O)c1cnc(-c2ccccc2)c(-c2ccccc2)n1`, the Potency result is “inactive”.

For the compound `O=C(O)[C@H]1OC(O)[C@H](O)[C@@H](O)[C@@H]1O` (stereo partly specified), the Potency entry is “inactive”.

Turning to `O=C(O)C[C@@H]1CC[C@H](NC(=O)Cc2cccs2)B(O)O1`, the Potency entry is “inactive”.

On to `CNCc1cc(-c2ccccc2F)n(S(=O)(=O)c2cccnc2)c1`, for which the Potency result is “inactive”.

As for `CCC(=O)O[C@@H](OP(=O)(CCCCc1ccccc1)CC(=O)N1C[C@H](C2CCCCC2)C[C@H]1C(=O)O)C(C)C` (stereo partly specified), the outcome is “inactive [at 11.4 µM]”.

As to `CN1c2c(nc(N)[nH]c2=O)NC[C@@H]1CNc1ccc(C(=O)N[C@@H](CCC(=O)O)C(=O)O)cc1`, the outcome was “inactive [at 5.34 µM]”.

As to `C[C@H](Cc1cc2c(c(C(N)=O)c1)N(CCCO)CC2)NCCOc1ccccc1OCC(F)(F)F`, the Potency entry was “inactive”.

Turning to `CCCCCCCCCCCCOC(=O)CS(=O)(=O)O`, the Potency result was “inactive”.

Turning to `O=C(O)c1cc2ccccc2c(Cc2c(O)c(C(=O)O)cc3ccccc23)c1O`, the Potency entry was “inactive”.

For the compound `CN[C@@H]1[C@@H](O)[C@@H](O[C@@H]2[C@@H](O)[C@H](OC3O[C@H](CN)[C@@H](O)[C@H](O)[C@H]3O)[C@@H](N)C[C@H]2NC(=O)[C@@H](O)CN)OC[C@]1(C)O` (stereo partly specified), the Potency result was “inactive”.

On to `O=C(O)C(O)C(O)C(=O)O` (stereo unspecified), for which the Potency result is “inactive”.

Turning to `CC(C)(C)C(=O)OCOC(=O)[C@@H]1N2C(=O)[C@@H](N=CN3CCCCCC3)[C@H]2SC1(C)C`, the Potency result was “inactive”.

Turning to `CC(=O)Nc1c(I)c(C(=O)N[C@H]2C(O)O[C@H](CO)[C@@H](O)[C@@H]2O)c(I)c(N(C)C(C)=O)c1I` (stereo partly specified), the Potency result is “inactive”.
